Records with an inconclusive call do not appear. Active and inactive are the calls of the source. The call rests on the fitted dose curve; in most records, active means well fitted inhibition curve with a large enough effect; inconclusive means small, poorly fitted or top-dose-only effect; inactive means flat fitted curve, though single readings scatter. Where a SMILES comes first, the peptide text is derived from it. The star is where a group is joined. PhAc = O=C(Cc1ccccc1)*
Columns and labels:
Test in all cases: Cytotoxic Profiling of Annotated Libraries Using Quantitative High-Throughput Screening (AID 1296008); further: nearly all actives have a fitted effect of over 60% in size
Conditions in all cases: Five cell lines viability, CellTiter-Glo ATP luminescence, 48-72 h; max response: active compounds read low
CRL-7250 = normal cell line; test system: CRL-7250
Procedure, shortened: (§1)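 Cytotoxicity was measured as CellTiter-Glo ATP luminescence, read after 10 min at room temperature. Compound treatment of the cells lasted 48 or 72 hr at 37 degrees Celsius in a qHTS format.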

HEK293 = test system: HEK293
Procedure, shortened: as §1

HaCat = test system: HaCat
Procedure, shortened: as §1

KB-3-1 = test system: KB-3-1
Procedure, shortened: as §1

NIH3T3 = test system: NIH3T3
Procedure, shortened: as §1

Measured: max response
On the % scale 0 is the no-effect control and ±100 the full control effect.

Cc1ccc2[nH]c(=O)c(C3=NN(C(=O)CCC(=O)O)C(c4ccc(Br)cc4)C3)c(-c3ccccc3)c2c1 (stereo not given)
inactive: CRL-7250 0.735% | HEK293 1.24% | HaCat -0.37% | KB-3-1 4.72% | NIH3T3

O=C(N[C@H](Cc1ccccc1)C(=O)O)c1sc2cc(F)ccc2c1Cl
inactive: CRL-7250 2.45% | HEK293 -2.83% | HaCat -0.292% | KB-3-1 | NIH3T3

C=C1C(O)C(OC(=O)c2ccccc2)C2C(C)(C(=O)O)CCCC2(C)C1CC/C(C)=C\CO (stereo not given)
inactive: CRL-7250 -4.65% | HEK293 -1.62% | HaCat | KB-3-1 5.47% | NIH3T3

COc1cccc(CN(C(=O)CC(C)(C)C)C2CC(C(=O)N3CCNCC3)N(Cc3ccc4c(c3)OCO4)C2)c1 (stereo not given)
inactive: CRL-7250 -4.46% | HEK293 -17.6% | HaCat | KB-3-1 | NIH3T3

CC(=O)/C=C/[C@H]1[C@](C)(O)[C@@H](O)[C@H](O)C2C(C)(C)CCC[C@@]21C (stereo not given in full)
inactive: CRL-7250 -11.3% | HEK293 -5.03% | HaCat | KB-3-1 -3.39% | NIH3T3

CCC(C)/C=C(C)/C=C/C1=CC2=C(Cl)C(=O)C(C)(OC(C)=O)C(=O)C2=CN1C(CCCN=C(N)N)C(=O)O (stereo not given)
inactive: CRL-7250 -3.35% | HEK293 3% | HaCat | KB-3-1 7.97% | NIH3T3 -0.868%

O=C(O)c1ccc(NC(=O)[C@H](CC2CCCC2)n2cnc(C(F)(F)F)c2)nc1
inactive: CRL-7250 -11.6% | HEK293 -11% | HaCat | KB-3-1 | NIH3T3

CC1(C)CC[C@]2(C(=O)O)CC[C@]3(C)C(=CCC4[C@@]5(C)CC[C@H](O[C@@H]6O[C@H](C(=O)O)[C@@H](O)[C@H](O[C@@H]7O[C@H](CO)[C@H](O)[C@H](O)[C@H]7O)[C@H]6O[C@@H]6O[C@H](CO)[C@@H](O)[C@H](O)[C@H]6O)C(C)(C)C5CC[C@]43C)[C@@H]2C1 (stereo not given in full)
inactive: CRL-7250 3.2% | HEK293 -6.56% | HaCat | KB-3-1 | NIH3T3

CCC(C)C(=O)O[C@H]1C[C@](C)(O)[C@]23OC(C)(C)[C@H](C[C@H](OC(=O)c4ccccc4)[C@]2(COC(C)=O)[C@H]1OC(=O)C(C)CC)[C@H]3OC(C)=O (stereo not given in full)
inactive: CRL-7250 -7.32% | HEK293 -12.8% | HaCat | KB-3-1 | NIH3T3 4.39%

CC(C)c1ccc2c(c1)CCC1[C@](C)(C(=O)O)CCC[C@]21C (stereo not given in full)
inactive: CRL-7250 | HEK293 2.37% | HaCat | KB-3-1 -0.955% | NIH3T3

CCOC(=O)CNC(=O)[C@@H]1CCCN1C(=O)Cc1ccccc1 (PhAc-Pro-Gly-OEt)
inactive: CRL-7250 -0.853% | HEK293 4.73% | HaCat | KB-3-1 5.86% | NIH3T3 -14.5%

CCOC(=O)COc1ccc2c(c1)C[C@@H](NC[C@H](O)c1cccc(Cl)c1)CC2
inactive: CRL-7250 | HEK293 4.31% | HaCat | KB-3-1 7.38% | NIH3T3 1.73%

From PubChem BioAssay (NCATS)
